High-throughput results: PubChem, National Center for Advancing Translational Sciences (NCATS)
An excerpt weighted towards active compounds, which were near 11% of everything screened.
JMJD2A Tudor: qHTS Assay for Inhibitors of JMJD2A-Tudor Domain; AlphaScreen JMJD2A-Tudor / H3K4me3 peptide binding; Potency, µM (doses to about 114 µM), for inactives: top-dose activity change, negative = inhibition, actives largely listed as inhibitors; hit rate 4.4% among 390,000; AID 504339, 2011; also: % is scaled to controls: 0 for no effect and ±100 for the full control effect; nearly all actives have a fitted effect of over 50% in size
HP1b binding inh: HTS for Inhibitors of HP1-beta Chromodomain Interactions with Methylated Histone Tails. Chromobox protein homolog 1 (Homo sapiens), P83916. hit rate 0.56% among 390,000. AID 540317, 2011. Potency, µM (top dose mostly 114 µM), for the others: at the top dose activity change, negative = inhibition, most hits filed as inhibitors. AlphaScreen HP1-beta / biotin-H3K9me3 peptide binding; also: nearly all actives have a fitted effect of over 70% in size
Target sequence (P83916 whole entry, looked up): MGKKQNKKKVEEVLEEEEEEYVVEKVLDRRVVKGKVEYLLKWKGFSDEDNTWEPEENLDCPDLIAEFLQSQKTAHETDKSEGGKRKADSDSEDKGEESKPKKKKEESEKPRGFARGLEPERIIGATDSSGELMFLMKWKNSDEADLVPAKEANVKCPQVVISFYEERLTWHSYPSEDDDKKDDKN
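HP1-beta protein (50 nM final) preincubated 30 min at room temperature with biotinylated H3(1-18)K9me3 peptide (50 nM) in PBS pH 7.4, 0.01% Tween-20, then compound added for 30 min. AlphaScreen streptavidin donor/nickel chelate acceptor beads (10 ug/mL final), 30 min dark, luminescence read.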
BAZ2B block: qHTS Assay for Inhibitors of BAZ2B. Bromodomain adjacent to zinc finger domain protein 2B (Homo sapiens), Q9UIF8. AlphaScreen BAZ2B-H3K14Ac peptide displacement. Potency, µM (top dose mostly 114 µM), without a hit: at the top dose activity change, negative = inhibition, actives largely listed as inhibitors. hit rate 4.4% among 360,000; also: % is scaled to controls: 0 for no effect and ±100 for the full control effect; nearly all actives have a fitted effect of over 60% in size
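AlphaScreen luminescence quantifies BAZ2B engagement of H3K14Ac peptide; the protein and biotinylated peptide are both at 50 nM final, buffer PBS pH 7.4 with 0.01% Tween-20, all steps at room temperature.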
G9a inh: qHTS Assay for Inhibitors of Histone Lysine Methyltransferase G9a. G9a H3K9 monomethylation, AlphaScreen, 2 h. Potency, µM (highest dose often 102 µM), without a hit: at the highest dose activity, negative = inhibition, most hits filed as inhibitors. hit rate 8.8% among 350,000. AID 504332, 2011; also: % is scaled to controls: 0 for no effect and ±100 for the full control effect; nearly all actives have a fitted effect of over 75% in size
Target sequence (Q96KQ7 913-1193 limits assumed): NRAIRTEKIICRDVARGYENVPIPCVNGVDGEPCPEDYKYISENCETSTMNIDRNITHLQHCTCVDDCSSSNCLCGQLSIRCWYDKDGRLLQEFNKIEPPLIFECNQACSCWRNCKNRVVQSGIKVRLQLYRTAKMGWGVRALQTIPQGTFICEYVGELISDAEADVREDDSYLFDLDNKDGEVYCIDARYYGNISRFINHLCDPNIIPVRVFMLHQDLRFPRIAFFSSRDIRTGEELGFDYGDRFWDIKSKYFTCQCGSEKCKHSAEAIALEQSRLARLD
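AlphaScreen read-out: biotin-H3K9 peptide (500 nM) methylation by 20 nM enzyme with 20 uM SAM, 2 h at room temperature after 15 min compound preincubation; anti-monomethyl H3K9 antibody plus donor/acceptor beads, 10 min dark.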
L3MBTL1 block: qHTS Assay for the Inhibitors of L3MBTL1; Lethal(3)malignant brain tumor-like protein 1 (Homo sapiens), Q9Y468; AlphaScreen L3MBTL1–H3K9me1 peptide binding; Potency, µM (series often up to 57.1 µM), for inactives: at the highest dose activity, negative = inhibition, hits mostly inhibitors; hit rate 0.66% among 230,000; AID 485360, 2010; also: % is scaled to controls: 0 for no effect and ±100 for the full control effect; nearly all actives have a fitted effect of over 60% in size
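AlphaScreen assay: L3MBTL1 (50 nM final) was preincubated 30 min at room temperature with biotinylated H3(1-15)K9me1 peptide (75 nM final), then 30 min with library compounds; streptavidin donor and nickel chelate acceptor beads (10 ug/mL final) added, 30 min dark.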
Numbers without * were called inactive; u = inconclusive; x = no result shown; [ ] = dose if it differs, or a comment. Calls follow the shape of the dose curve; as a rule, active = well fitted inhibition curve with a large enough effect; inconclusive = small, poorly fitted or top-dose-only effect; inactive = no such curve, though single readings can be large or run the other way. Potency is read from the fitted curve at half-maximal effect.

SMILES | JMJD2A Tudor | HP1b binding inh | BAZ2B block | G9a inh | L3MBTL1 block
Cc1nc(Nc2ccc(Cl)cc2)c2nnn(Cc3ccccc3)c2n1 | 18µM* | -6% | 2% | -4% | -1%
CS(=O)(=O)N1CCN(c2ccccc2NC(=S)NC(=O)c2cccs2)CC1 | -11%[11.4 µM] | 16% | u | 17% | -8%
CC(C)C[C@@H]1NC(=O)[C@H](C(C)C)NC(=O)c2cc([N+](=O)[O-])cc(I)c2NCC[C@@H](C(N)=O)NC1=O | -20% | 23% | 79µM* | 13µM* | -4%
O=C1CCCC2=C1Sc1ccccc1N2 | -36% | -21% | 45µM* | x | -19%
S=C(Nc1ccc2nc(-c3ccccn3)c(-c3ccccn3)nc2c1)N1CCCCC1 | 3% | 67% | -18% | -4% | 3%
CN(C)c1cc2c3ccccc3n(C)c2cc1N | 32µM* | 45µM* | x | x | x
CCn1nc([N+](=O)[O-])c2c(-c3nc4ccccc4o3)c(N)n(CCCOC)c2c1=O | u | -1% | 56µM* | u | x
COc1ccc(-c2cc(C(=O)N3CCN(c4ccccc4)CC3)c3ccccc3n2)cc1OC | u | -11% | -36% | u | x
N#Cc1ccc(C(=O)OCC(=O)N2CCCC2)cc1 | -7% | 12% | 3% | 45µM* | x
Fc1ccc(N=c2ssnc2Cl)c(F)c1 | 22µM* | 5.6µM* | 50µM* | 1.6µM* | -4%
CCN1CC(CN(C)Cc2nc(-c3ccco3)oc2C)CC1=O (configuration not stated) | -7% | 46% | -15% | 79µM* | -6%
COc1ccc(Cl)cc1NC(=O)c1ocnc1C | -3% | 28% | -1% | 50µM* | -3%
C/C(=N/Nc1ncc(C(F)(F)F)cc1Cl)c1ccncc1 | -2% | 25% | 28% | 24% | -5%
O=C(COC(=O)c1cccc(S(=O)(=O)N2CCN(c3ccccc3)CC2)c1)NCc1ccco1 | 22µM* | -54% | 45µM* | 45µM* | u
CCn1cc(C(=O)O)c(=O)c2cc(F)c(N3CCNCC3)nc21 | -4% | 51% | x | 3%[21.5 µM] | x
Cc1ccc2c(c1)N(C(=O)N1CCC(C(=O)NCCC3=CCCCC3)CC1)CC(C)O2 (configuration not stated) | -10% | 27% | -14% | -9%[59 µM] | x
CCCn1c(=O)n(-c2ccccc2)c(=O)c2sc3ccccc3c21 | -5% | 22% | -7% | -31%[59 µM] | x
COc1ccc(C(=O)/C=C/c2ccc(N3CCCCC3)c([N+](=O)[O-])c2)c(OC)c1 | 10µM* | 16µM* | 8.9µM* | 8.9µM* | u
CSc1ccccc1NC(=O)CN(C)C(=O)Cn1c(=O)oc2ccccc21 | -8% | -5% | 11% | 50µM* | 2%
O=C(CCc1ccc(O)c(O)c1)NNC(=S)Nc1ccc(Br)cc1Cl | -18% | -15% | -2% | 18µM* | -3%
Cc1ccc(CN(Cc2ccco2)C(=O)c2ccccc2Br)o1 | u | -19% | u | u | x
CCOc1ccc(CNC(=O)C2CCN(C(=O)c3sccc3-n3cccc3)CC2)cc1 | -25% | 20% | -24% | 5%[59 µM] | x
O=C(CN1CCCN(Cc2ccccc2F)S1(=O)=O)Nc1ccc(F)c(Cl)c1 | -7% | 14% | -2% | 7%[59 µM] | x
O=C(Cc1nnc(-c2cc3ccccc3[nH]2)o1)Nc1cc(C(F)(F)F)ccc1Cl | -31% | x | x | x | x
CCOC(=O)C1=C(C)N=c2s/c(=C3\C(=O)Nc4ccccc43)c(=O)n2C1c1ccc2c(c1)OCO2 (configuration not stated) | u | 2% | -11% | u | -8%
SMILES | JMJD2A Tudor | HP1b binding inh | BAZ2B block | G9a inh | L3MBTL1 block
Cc1ccc2c(c1)c1ccc3c(c1n2C)C(=O)C=CC3=O | 6.3µM* | 3.2µM* | 10µM* | 1.6µM* | x
O=C(CSc1nnc(-c2ccccn2)n1Cc1ccco1)Nc1ccc2c(c1)OCO2 | u | 7% | u | 0%[12.7 µM] | -2%
CCc1ccc(C(=O)NC(=S)Nc2ccc(N3CCOCC3)cc2)cc1 | u | u | 20µM* | 6.3µM* | -29%
O=C(OCC#CCSc1nnc(-c2cc3ccccc3cc2O)o1)c1ccc(F)cc1 | -14% | x | x | x | x
Nc1c(C(=O)NCc2ccc(Cl)cc2)sc2nc3c(c(C(F)(F)F)c12)CCC3 | 21% | 72% | 4% | 45µM* | 11%
CCOC(=O)c1c(C)c(C(=O)NCCOC)c(C)n1CC | -11% | -8% | 6% | 11%[59 µM] | -1%
Oc1ccc2ccccc2c1C=NC1CCCCC1 | -31% | -27% | u | 8.9µM* | x
CC12CN3CC(c4ccccc4)(CN(C1)C3c1ccc(Cl)cc1)C2=O (configuration not stated) | -15% | 32% | -11% | 3%[59 µM] | x
COc1ccc(NCc2nc3ccccc3n2CCOc2ccccc2)cc1 | 40µM* | -67% | 18µM* | 32µM* | u
Cc1ccc(-n2c(=O)c3c4c(sc3n(Cc3ccccc3C)c2=O)CCC4)cc1C | -14% | 17% | -2% | 8%[59 µM] | x
CC(=O)c1sc(NC(=O)CCNC(=O)c2ccco2)nc1-c1ccccc1 | -18% | 13% | u | 8%[0.501 µM] | x
N#Cc1c(Nc2ccccc2)sc(C(=O)C2CC2)c1N | 1% | 42% | 13% | 79µM* | 4%
CCOc1ccc(CCNC(=O)CCCc2nnc3n(C)c(=O)c4sccc4n23)cc1OCC | -17% | 16% | 3% | 2%[59 µM] | x
CCc1ccc(Sc2cc(C(=O)O)c3ccccc3n2)cc1 | -5% | 39% | -4% | 5%[59 µM] | x
Nc1nc(CN2CCN(Cc3ccccc3)CC2)nc(Nc2ccc3c(c2)OCCO3)n1 | u | 27% | 20µM* | -13%[12.7 µM] | x
